Measurements as given in PubChem BioAssay (Tox21).
Inconclusive results are not listed. Active and inactive are the calls of the source. Unless noted, calls come from the whole dose curve; as a rule, active = well fitted curve in the direction sought with a large enough effect in the repeat runs; inconclusive = weak or mixed curves; inactive = no such curve, though single readings can be large; an effect the other way counts as inactive or inconclusive.

Tests used:
[1] = qHTS assay to identify small molecule agonists of the estrogen related receptor signaling pathway with the pleiotropic PPARgamma coactivator (PGC) (AID 1224823)
Method in brief: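 Cell-based luciferase assay in the NTP-supplied PGC/ERR line, 2,000 cells/well; 18 h compound exposure at 37 C, luminescence after One-Glo.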

[2] = qHTS assay to identify small molecule antagonists of the estrogen related receptor (ERR) signaling pathway from Tox21 library - cell viability counter screen (AID 1224834); note: nearly all actives have a fitted effect of over 30% in size
Method in brief: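 ERR reporter cells were plated 6 h before compound addition, then exposed to test compounds in DMSO for 17.5 h at 37 C. Viability was read as CellTiter-Fluor fluorescence after a 30-minute incubation at 37 C.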

[3] = target: Luciferin 4-monooxygenase (Photinus pyralis) (UniProt P08659); assay: qHTS assay to identify small molecule inhibitors of firefly luciferase (AID 1224835); note: nearly all actives have a fitted effect of over 25% in size
Method in brief: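 Quantitative HTS format; KM concentrations of both substrates. Purified P. pyralis FLuc activity quantified from luminescence images.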

[4] = qHTS assay to identify small molecule agonists of the constitutive androstane receptor (CAR) signaling pathway - cell viability counter screen (AID 1224836); note: nearly all actives have a fitted effect of over 45% in size
Method in brief: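 Viability read-out: CellTiter-Fluor fluorescence after 23 h compound exposure at 37 C/5% CO2 in double-stable HepG2-CYP2B6-hCAR cells, with PK11195 present at 0.75 uM final; compounds tested in 15-point titration.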

[5] = qHTS assay to identify small molecule antagonists of the constitutive androstane receptor (CAR) signaling pathway - cell viability counter screen (AID 1224837); note: nearly all actives have a fitted effect of over 45% in size
Method in brief: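 HepG2 cells stably expressing hCAR and a CYP2B6-2.2kb reporter were plated and pre-incubated 4 hr at 37 C/5% CO2, then given compounds at 15 concentrations plus 50 nM CITCO (final). After 23 hr, viability was read by CellTiter-Fluor fluorescence.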

[6] = target: Nuclear receptor subfamily 1 group I member 3 (Homo sapiens) (UniProt Q14994); assay: qHTS assay to identify small molecule antagonists of the constitutive androstane receptor (CAR) signaling pathway (AID 1224838); note: nearly all actives have a fitted effect of over 40% in size
Method in brief: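 HepG2 cells stably co-transfected with hCAR and a CYP2B6-2.2kb luciferase reporter were seeded 4 h before compound addition at 15 concentrations. Cells were stimulated with 50 nM CITCO (final) for 24 h at 37 C; luciferase luminescence was then read.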

[7] = target: Nuclear receptor subfamily 1 group I member 3 (Homo sapiens) (UniProt Q14994); assay: qHTS assay to identify small molecule agonists of the constitutive androstane receptor (CAR) signaling pathway (AID 1224839);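 note: HepG2 cells stably carrying human CAR and a CYP2B6 luciferase reporter; nearly all actives have a fitted effect of over 15% in size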
Method in brief: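 Luminescence read-out (ONE-Glo, 30 min, room temperature) from double-stable HepG2-CYP2B6-hCAR cells exposed 24 h to 15-point compound series in presence of 0.75 uM PK11195 final.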

[8] = qHTS assay to identify small molecule antagonists of the estrogen related receptor signaling pathway with the pleiotropic PPARgamma coactivator (PGC) from Tox21 10K library - cell viability counter screen (AID 1224840; active = well fitted cell-killing curve with a large enough effect in the repeat runs, not every such curve was filed as active; note: nearly all actives have a fitted effect of over 40% in size)
Method in brief: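 PGC/ERR cells were seeded at 2,000 cells/well and left 6 hours at 37 C/5% CO2 before pin-tool addition of compounds in DMSO. After 17.5 hours at 37 C, CellTiter-Fluor was added and fluorescence read 30 minutes later.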

[9] = qHTS assay to identify small molecule antagonists of the estrogen related receptor signaling pathway with the pleiotropic PPARgamma coactivator (PGC) from Tox21 10K library (AID 1224841; call rule not given here; note: actives are mostly falling curves and most rising ones were filed inactive; nearly all actives have a fitted effect of over 50% in size)
Method in brief: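 PGC/ERR reporter cells were seeded at 2,000 cells/well and held 6 hours at 37 C/5% CO2 before pin-tool addition of compounds in DMSO. After 18 hours at 37 C, One-Glo was added and luminescence read after 30 minutes at room temperature.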

[10] = qHTS assay to identify small molecule agonists of the estrogen related receptor signaling pathway with the pleiotropic PPARgamma coactivator (PGC) from Tox21 10K library (AID 1224842); note: nearly all actives have a fitted effect of over 15% in size
Method in brief: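 PGC/ERR reporter cells (NTP line) were seeded 2,000 per well, rested 6 h at 37 C/5% CO2, then pin-dosed with compounds in DMSO for 18 h at 37 C; luciferase read by One-Glo luminescence after 30 min at room temperature.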

[11] = qHTS assay to identify small molecule agonists of the hypoxia (HIF-1) signaling pathway - cell viability counter screen (AID 1224844; calls by dose curve; note: nearly all actives have a fitted effect of over 50% in size)
Method in brief: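 HRE-bla ME-180 cells in medium with 0.5% dialyzed FBS were preincubated 5 hrs at 37C, exposed to compounds for 17 hrs, then viability was read as CellTiter-Glo luminescence after 30 min at room temperature, in the reporter wells.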

[12] = qHTS assay to identify small molecule agonists of H2AX (AID 1224845; active = well fitted activation curve with a large enough effect in the signal ratio in the repeat runs, not every such curve was filed as active; the % refers to the signal ratio)
Method in brief: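 Wild-type CHO-K1 cells plated overnight, then exposed 3 hr at 37C to compounds at 15 concentrations (0.76% DMSO). Lysed, then HTRF anti-pH2AX(S139)-cryptate/anti-H2AX-d2 detection after 24 hr at room temperature; emissions 665 and 620 nm.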

[13] = qHTS assay to identify small molecule agonists of the hypoxia (HIF-1) signaling pathway (AID 1224846; active = well fitted activation curve with a large enough effect in the signal ratio in the repeat runs, not every such curve was filed as active; the % refers to the signal ratio)
Method in brief: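 HRE-bla ME-180 cells (beta-lactamase reporter under hypoxia response element) were plated at 2,000 cells/well in medium with 0.5% dialyzed FBS, rested 5 hrs, then given compounds in DMSO for 17 hrs at 37C, 5% CO2. Reporter induction was read with CCF4-AM FRET substrate.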

[14] = qHTS assay to identify small molecule agonists of H2AX - cell viability counter screen (AID 1224847; calls by dose curve; note: top concentration of the series differs between compounds; nearly all actives have a fitted effect of over 30% in size)
Method in brief: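 CHO-K1 wt, 1000 cells/well, o/n 37C; cpds 15 conc, 3 h 37C, 0.76% DMSO; CellTiter-Glo, 30 min RT, luminescence.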

[15] = qHTS assay to identify small molecule antagonists of the estrogen related receptor (ERR) signaling pathway from Tox21 library (AID 1224848); note: nearly all actives have a fitted effect of over 50% in size
Method in brief: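 Cells: ERR line, 2,000/well; 6 h preincubation 37 C/5% CO2. Cpd in DMSO via pin tool; 18 h, 37 C. ONE-Glo, 30 min RT, luminescence.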

[16] = qHTS assay to identify small molecule agonists of the estrogen related receptor (ERR) signaling pathway from Tox21 library (AID 1224849; calls by dose curve; note: nearly all actives have a fitted effect of over 15% in size); conditions: ERR reporter cell line, ONE-Glo luciferase, 18 h; at 92.4 µM (top of the series) unless noted
Method in brief: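 ERR reporter cell line (NTP) seeded, rested 6 h at 37 C/5% CO2, then pinned with Tox21 compounds in DMSO. After 18 h at 37 C, ONE-Glo luciferase luminescence was read following 30 min at room temperature.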

[17] = qHTS RealTime-Glo MT Cell Viability Assay in HepG2 cells - 24 hour (AID 1224867); note: nearly all actives have a fitted effect of over 50% in size
Method in brief: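 HepG2 suspension premixed with RealTime-Glo reagents is plated at 600 cells per well and left 5 h at 37 C/5% CO2. Compounds in DMSO then go in, and bioluminescence reflecting viable cell number is recorded over 40 h.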

[18] = qHTS RealTime-Glo MT Cell Viability Assay in HEK293 cells - 32 hour (AID 1224868)
Method in brief: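 Reads taken at 0, 8, 16, 24, 32 and 40 h from the same wells. HEK293 cells (600/well) carried RealTime-Glo reagents from seeding, with compound added after a 5 h settle at 37 C.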

[19] = A CellTox Green Cytotoxicity Assay to monitor cytotoxicity in HEK293 cells - 0 hour (AID 1224869); note: nearly all actives have a fitted effect of over 50% in size
Method in brief: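 HEK293 cells premixed with CellTox Green dye were seeded at 600 cells/well and left 5 h at 37 C/5% CO2 before pin transfer of 23 nL compound in DMSO. Fluorescence from dye bound to dead-cell DNA was read during 40 h treatment.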

[20] = target: Thyrotropin receptor (Homo sapiens) (UniProt P16473); assay: qHTS assay to identify small molecule agonists of the thyroid stimulating hormone receptor (TSHR) signaling pathway (AID 1224843; calls by dose curve; note: nearly all actives have a fitted effect of over 45% in size)
Method in brief: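 TSHR-expressing HEK293 cells (800 per well) were exposed to compounds for 30 min at room temperature. cAMP was then detected by HTRF competition with cAMP-d2 and anti-cAMP cryptate, read after 1 h at room temperature. Fifteen concentrations, triplicate.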
% is set by controls: 0 for no effect and ±100 for the full control effect.

Sequence of Nuclear receptor subfamily 1 group I member 3 (Homo sapiens) (Q14994 whole entry, looked up): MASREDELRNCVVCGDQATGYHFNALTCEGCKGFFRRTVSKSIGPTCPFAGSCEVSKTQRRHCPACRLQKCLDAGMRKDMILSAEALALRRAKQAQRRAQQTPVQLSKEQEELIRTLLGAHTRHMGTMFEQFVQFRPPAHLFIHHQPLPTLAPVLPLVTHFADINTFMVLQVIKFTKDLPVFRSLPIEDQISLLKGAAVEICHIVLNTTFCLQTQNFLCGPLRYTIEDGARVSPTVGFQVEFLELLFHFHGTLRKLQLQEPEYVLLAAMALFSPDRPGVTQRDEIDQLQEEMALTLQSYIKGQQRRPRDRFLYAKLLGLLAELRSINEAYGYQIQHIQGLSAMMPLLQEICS
Sequence of Luciferin 4-monooxygenase (Photinus pyralis) (P08659 whole entry, looked up): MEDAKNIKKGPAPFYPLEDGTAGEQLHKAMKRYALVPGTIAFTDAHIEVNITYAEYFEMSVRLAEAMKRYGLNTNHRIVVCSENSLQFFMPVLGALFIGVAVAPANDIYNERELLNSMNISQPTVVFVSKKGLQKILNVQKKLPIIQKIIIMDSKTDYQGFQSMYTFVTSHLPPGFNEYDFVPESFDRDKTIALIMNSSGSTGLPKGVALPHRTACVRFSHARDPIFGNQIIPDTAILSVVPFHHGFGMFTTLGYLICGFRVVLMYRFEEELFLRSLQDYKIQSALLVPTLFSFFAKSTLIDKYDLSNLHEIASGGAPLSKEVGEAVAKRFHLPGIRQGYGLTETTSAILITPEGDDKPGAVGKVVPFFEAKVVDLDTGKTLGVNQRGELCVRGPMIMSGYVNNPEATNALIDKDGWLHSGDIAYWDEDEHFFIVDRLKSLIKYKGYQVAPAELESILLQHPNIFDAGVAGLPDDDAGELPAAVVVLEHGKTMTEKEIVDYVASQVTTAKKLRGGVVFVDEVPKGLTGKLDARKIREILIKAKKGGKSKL
Sequence of Thyrotropin receptor (Homo sapiens) (P16473 whole entry, looked up): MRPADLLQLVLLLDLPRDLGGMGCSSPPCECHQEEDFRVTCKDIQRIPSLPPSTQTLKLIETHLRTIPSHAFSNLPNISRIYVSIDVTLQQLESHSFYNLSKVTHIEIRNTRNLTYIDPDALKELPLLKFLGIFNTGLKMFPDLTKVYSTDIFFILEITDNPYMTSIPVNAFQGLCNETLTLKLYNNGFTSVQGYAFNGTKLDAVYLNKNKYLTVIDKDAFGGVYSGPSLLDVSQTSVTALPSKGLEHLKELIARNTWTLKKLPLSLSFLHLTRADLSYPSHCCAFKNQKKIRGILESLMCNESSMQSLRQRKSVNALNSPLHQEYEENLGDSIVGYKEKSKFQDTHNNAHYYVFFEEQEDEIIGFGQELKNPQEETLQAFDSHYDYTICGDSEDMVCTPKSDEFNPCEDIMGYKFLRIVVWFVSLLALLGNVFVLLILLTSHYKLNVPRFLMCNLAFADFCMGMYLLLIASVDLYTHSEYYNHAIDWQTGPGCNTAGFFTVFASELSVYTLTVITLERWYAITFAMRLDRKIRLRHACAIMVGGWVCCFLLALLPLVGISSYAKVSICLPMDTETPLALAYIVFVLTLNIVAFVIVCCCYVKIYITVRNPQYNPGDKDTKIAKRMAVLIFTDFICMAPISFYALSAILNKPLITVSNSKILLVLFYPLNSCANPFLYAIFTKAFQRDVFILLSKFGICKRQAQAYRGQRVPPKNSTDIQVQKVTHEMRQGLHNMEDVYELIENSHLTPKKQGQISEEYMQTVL

CC[C@@H](CO)NC(=O)[C@@H]1C=C2c3cccc4c3c(cn4C)C[C@H]2N(C)C1
inactive: outcome [1] | Potency [2] | Potency [3] | Potency [4] | Potency [5] | Potency [6] | Potency [7] | Potency [8] | Potency [9] | Potency [10] | Potency [11] | outcome [12] | outcome [13] | Potency [14] | Potency [15] | activity change, positive = activation [16] 0.637% [at 42.5 µM] | Potency [17] | Potency [18] | outcome [19]

CCC(CC)(CNC(=O)CCCO)c1cccc(OC)c1
inactive: Potency [2] | Potency [3] | Potency [4] | Potency [5] | Potency [6] | Potency [7] | Potency [8] | Potency [9] | Potency [10] | Potency [20] | Potency [11] | outcome [12] | outcome [13] | Potency [14] | Potency [15] | activity change, positive = activation [16] 4.37% [at 42.5 µM] | Potency [17] | Potency [18] | outcome [19]

CCN(CC)CCOC(=O)C(O)(c1ccccc1)c1ccccc1
inactive: Potency [2] | Potency [3] | Potency [4] | Potency [5] | Potency [6] | Potency [7] | Potency [8] | Potency [9] | Potency [10] | Potency [20] | Potency [11] | outcome [12] | Potency [14] | Potency [15] | activity change, positive = activation [16] 2.32% [at 42.5 µM] | Potency [17] | Potency [18] | outcome [19]

ClC(Cl)(Cl)Cl
inactive: Potency [2] | Potency [3] | Potency [4] | Potency [5] | Potency [6] | Potency [7] | Potency [8] | Potency [9] | Potency [10] | Potency [20] | Potency [11] | outcome [12] | outcome [13] | Potency [14] | Potency [15] | activity change, positive = activation [16] -3.58% | Potency [17] | Potency [18] | outcome [19]

Cl/C=C/CCl
inactive: Potency [2] | Potency [3] | Potency [4] | Potency [5] | Potency [6] | Potency [7] | Potency [8] | Potency [9] | Potency [10] | Potency [20] | Potency [11] | outcome [12] | Potency [14] | Potency [15] | activity change, positive = activation [16] 5.39% | Potency [17] | Potency [18] | outcome [19]

C=CCN1CC[C@]23CCCC[C@H]2[C@H]1Cc1ccc(O)cc13
inactive: Potency [2] | Potency [3] | Potency [4] | Potency [5] | Potency [6] | Potency [7] | Potency [8] | Potency [9] | Potency [10] | Potency [20] | Potency [11] | outcome [12] | Potency [15] | activity change, positive = activation [16] 5.12% [at 42.5 µM] | Potency [17] | Potency [18] | outcome [19]
